In ChEMBL document CHEMBL1961873, “Compounds: GSK PKIS; Assays: Nanosyn kinase panel” (2012) one finds inhibition data, which are given here for 17 molecules.

Test [1] addresses Ribosomal protein S6 kinase alpha-6 (Homo sapiens) (UniProt Q9UK32). Conditions: at 1 µM.
Test [2] deals with T1, Serine/threonine-protein kinase Sgk1 (Homo sapiens) (UniProt O00141).
T1 sequence (whole entry): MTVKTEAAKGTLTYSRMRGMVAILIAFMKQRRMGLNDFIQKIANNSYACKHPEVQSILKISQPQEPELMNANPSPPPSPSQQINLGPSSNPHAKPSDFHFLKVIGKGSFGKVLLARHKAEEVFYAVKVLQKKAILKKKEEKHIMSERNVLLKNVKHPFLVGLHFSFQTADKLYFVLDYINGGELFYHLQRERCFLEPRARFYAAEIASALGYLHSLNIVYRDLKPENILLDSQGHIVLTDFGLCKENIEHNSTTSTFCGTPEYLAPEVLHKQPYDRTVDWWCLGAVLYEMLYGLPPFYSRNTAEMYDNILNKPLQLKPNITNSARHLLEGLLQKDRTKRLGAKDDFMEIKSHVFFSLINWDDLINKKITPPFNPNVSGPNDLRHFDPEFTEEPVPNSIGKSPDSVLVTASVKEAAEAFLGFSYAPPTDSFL
Conditions: at 0.1 µM.

Test [3] has as its target T1, Serine/threonine-protein kinase Sgk1 (Homo sapiens). Conditions: at 1 µM.
Test [4] deals with T2, Serine/threonine-protein kinase Sgk2 (Homo sapiens) (UniProt Q9HBY8).
T2 sequence (whole entry): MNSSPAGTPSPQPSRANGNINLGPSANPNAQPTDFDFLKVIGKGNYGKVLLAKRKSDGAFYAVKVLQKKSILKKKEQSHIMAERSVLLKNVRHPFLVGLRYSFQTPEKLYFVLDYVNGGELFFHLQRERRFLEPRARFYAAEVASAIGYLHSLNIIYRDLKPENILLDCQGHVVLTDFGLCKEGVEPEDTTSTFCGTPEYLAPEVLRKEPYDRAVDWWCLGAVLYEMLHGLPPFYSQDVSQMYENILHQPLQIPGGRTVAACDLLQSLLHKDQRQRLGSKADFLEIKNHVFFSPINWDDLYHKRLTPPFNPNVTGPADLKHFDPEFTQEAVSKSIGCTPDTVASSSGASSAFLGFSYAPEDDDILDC
Conditions: at 0.1 µM.

The target in test [5] is T2, Serine/threonine-protein kinase Sgk2 (Homo sapiens). Conditions: at 1 µM.
For test [6], the target named is T3, Serine/threonine-protein kinase Sgk3 (Homo sapiens) (UniProt Q96BR1).
T3 sequence (whole entry): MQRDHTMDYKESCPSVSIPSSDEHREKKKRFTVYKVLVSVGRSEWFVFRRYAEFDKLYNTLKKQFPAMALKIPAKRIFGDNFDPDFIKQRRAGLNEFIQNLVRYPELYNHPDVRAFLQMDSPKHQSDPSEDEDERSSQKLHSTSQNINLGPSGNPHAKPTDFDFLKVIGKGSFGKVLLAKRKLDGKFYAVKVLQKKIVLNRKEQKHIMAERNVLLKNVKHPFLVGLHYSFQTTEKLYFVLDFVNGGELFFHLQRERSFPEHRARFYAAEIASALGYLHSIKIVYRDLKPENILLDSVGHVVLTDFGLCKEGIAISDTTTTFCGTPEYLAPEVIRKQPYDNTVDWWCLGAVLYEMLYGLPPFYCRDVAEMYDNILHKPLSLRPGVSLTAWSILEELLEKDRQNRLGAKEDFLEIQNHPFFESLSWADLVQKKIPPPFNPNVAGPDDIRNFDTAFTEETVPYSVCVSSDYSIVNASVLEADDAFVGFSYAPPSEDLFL
Conditions: at 0.1 µM.

Test [7] has as its target T3, Serine/threonine-protein kinase Sgk3 (Homo sapiens). Conditions: at 1 µM.
The target in test [8] is 5'-AMP-activated protein kinase catalytic subunit alpha-1 (Homo sapiens) (UniProt Q13131). Conditions: at 0.1 µM.
For test [9] the target is unchanged. Conditions: at 1 µM.
Test [10] deals with 5'-AMP-activated protein kinase catalytic subunit alpha-2 (Homo sapiens) (UniProt P54646). Conditions: at 0.1 µM.
Sequence of 5'-AMP-activated protein kinase catalytic subunit alpha-2 (Homo sapiens) (P54646 whole entry, looked up): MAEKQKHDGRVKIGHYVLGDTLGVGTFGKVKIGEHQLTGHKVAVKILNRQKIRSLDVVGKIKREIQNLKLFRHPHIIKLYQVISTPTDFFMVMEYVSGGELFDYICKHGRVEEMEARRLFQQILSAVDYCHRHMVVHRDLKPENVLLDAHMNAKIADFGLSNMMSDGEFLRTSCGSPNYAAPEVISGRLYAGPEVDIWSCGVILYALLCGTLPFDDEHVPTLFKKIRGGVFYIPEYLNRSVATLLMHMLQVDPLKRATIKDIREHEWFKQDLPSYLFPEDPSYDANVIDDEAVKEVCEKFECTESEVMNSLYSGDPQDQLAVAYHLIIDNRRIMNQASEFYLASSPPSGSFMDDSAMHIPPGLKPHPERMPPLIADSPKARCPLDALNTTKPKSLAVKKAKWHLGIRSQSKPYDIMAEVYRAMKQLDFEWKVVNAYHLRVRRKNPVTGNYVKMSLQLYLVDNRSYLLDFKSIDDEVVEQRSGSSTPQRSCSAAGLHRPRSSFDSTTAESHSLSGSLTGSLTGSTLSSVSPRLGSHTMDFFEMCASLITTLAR

Sequence of 5'-AMP-activated protein kinase catalytic subunit alpha-1 (Homo sapiens) (Q13131 whole entry, looked up): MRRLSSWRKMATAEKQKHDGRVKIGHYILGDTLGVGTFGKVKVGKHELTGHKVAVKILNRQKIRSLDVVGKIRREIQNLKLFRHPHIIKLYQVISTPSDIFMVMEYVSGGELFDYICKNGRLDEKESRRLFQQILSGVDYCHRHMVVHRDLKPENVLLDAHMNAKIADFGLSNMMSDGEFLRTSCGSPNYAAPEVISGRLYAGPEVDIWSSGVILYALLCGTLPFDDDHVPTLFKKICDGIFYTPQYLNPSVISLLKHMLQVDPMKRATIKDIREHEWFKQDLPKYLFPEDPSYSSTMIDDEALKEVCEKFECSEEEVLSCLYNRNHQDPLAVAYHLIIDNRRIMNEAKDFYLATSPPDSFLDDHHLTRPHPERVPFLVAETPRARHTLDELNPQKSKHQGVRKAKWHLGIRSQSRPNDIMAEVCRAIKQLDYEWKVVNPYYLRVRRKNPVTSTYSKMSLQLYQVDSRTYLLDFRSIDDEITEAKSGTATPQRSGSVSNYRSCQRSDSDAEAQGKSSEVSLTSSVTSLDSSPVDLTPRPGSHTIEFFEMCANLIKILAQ
Sequence of Ribosomal protein S6 kinase alpha-6 (Homo sapiens) (Q9UK32 whole entry): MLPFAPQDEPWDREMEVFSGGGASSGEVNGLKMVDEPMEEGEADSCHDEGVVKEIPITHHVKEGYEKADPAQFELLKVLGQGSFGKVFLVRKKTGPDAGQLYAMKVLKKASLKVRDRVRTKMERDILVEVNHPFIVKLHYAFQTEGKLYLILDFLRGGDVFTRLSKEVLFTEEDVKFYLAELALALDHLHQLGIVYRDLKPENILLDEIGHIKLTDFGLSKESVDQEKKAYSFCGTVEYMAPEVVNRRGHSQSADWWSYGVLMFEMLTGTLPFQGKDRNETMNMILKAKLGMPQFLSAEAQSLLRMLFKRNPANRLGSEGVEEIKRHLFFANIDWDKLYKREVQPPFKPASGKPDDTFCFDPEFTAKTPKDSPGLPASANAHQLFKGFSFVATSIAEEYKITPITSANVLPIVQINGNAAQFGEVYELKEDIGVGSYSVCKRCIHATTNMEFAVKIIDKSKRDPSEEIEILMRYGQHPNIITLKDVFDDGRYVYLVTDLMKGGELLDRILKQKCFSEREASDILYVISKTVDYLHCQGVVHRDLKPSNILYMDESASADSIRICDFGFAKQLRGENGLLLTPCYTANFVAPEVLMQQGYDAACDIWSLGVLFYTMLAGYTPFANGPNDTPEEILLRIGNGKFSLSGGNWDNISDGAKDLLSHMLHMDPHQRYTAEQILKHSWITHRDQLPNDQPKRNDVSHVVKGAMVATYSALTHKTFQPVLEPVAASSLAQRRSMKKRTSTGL

Turning to `NS(=O)(=O)c1ccc(N/N=C2\C(=O)Nc3ccc(-c4cnco4)cc32)cc1`, the inhibition in test [1] turned out to be 5.02%; in [2] it was 1.68%; in test [3] it was 10.2%; in [4], 1.11%; in test [5], 3.35%; in test [6], 1.34%. In addition, the inhibition in [7] worked out at 5.76%; in test [8] it was 3.38%; in test [9] it was 15.9%; in [10] it was 5.38%.

For `O=C(Nc1n[nH]c2cc(-c3ccccc3)ccc12)C1CC1`, the inhibition was found to be 3.11% in [1]; 2.86% in [2]; 5.38% in test [3]; 1.79% in test [4]; 1.73% in [5]; 4.57% in test [6]. Also, the inhibition in test [7] worked out at 3.95%; in [8], 3.49%; in test [9] it was 4.22%; in test [10] it was 4.21%.

Turning to `O=C1Nc2ccccc2/C1=C/Nc1ccc(-n2cncn2)cc1`, the inhibition worked out at 11.4% in test [1]; 5.81% in [2]; 29.2% in test [3]; 3.56% in [4]; 10.9% in test [5]; 4.57% in [6]. The inhibition in [7] turned out to be 8.06%; in [8], 5.93%; in test [9], 19.3%; in test [10] it was 3.9%.

For the molecule `CCS(=O)(=O)c1ccc(OC)c(Nc2ncc(-c3ccccc3Cl)o2)c1`, the inhibition in [1] was 3.92%; in test [2], -0.42%; in [3], 2.5%; in test [4] it was -1.58%; in [5], -2.15%; in test [6] it was -0.26%. In addition, the inhibition in test [7] is -1.36%; in test [8], 1.54%; in [9] it was 0.82%; in test [10], -1.8%.

As to `Fc1ccc(-c2nc3n(c2-c2ccncc2)CCS3)cc1`, the inhibition in test [1] came out at 3.9%; in test [2] it was 3.17%; in test [3] it was 4.66%; in test [4], 2.05%; in [5], 4.96%; in test [6], 1.96%. Further, the inhibition in [7] was determined as 2.6%; in test [8], 2.91%; in test [9] it was 2.64%; in test [10], 4.5%.

For the molecule `N#Cc1ccc(Oc2nccc(-c3c(-c4ccc(F)cc4)ncn3C3CCNCC3)n2)cc1`, the inhibition in test [1] came out at 0.97%; in [2], 2.45%; in test [3], 2.02%; in [4] it was 7.44%; in [5], 3.86%; in test [6] it was 2.02%. Moreover, the inhibition in [7] turned out to be 3.62%; in test [8] it was 2.27%; in [9] it was 3.89%; in test [10], 3.09%.

As for `Cc1ccc(NC(=O)c2ccoc2)cc1-c1ccc(C(=O)NCC2CC2)cc1`, the inhibition in test [1] is -0.14%; in [2], 0.63%; in [3] it was 0.73%; in test [4], 2.95%; in test [5] it was -0.89%; in [6] it was 7.71%. Besides, the inhibition in test [7] was 3.98%; in test [8], 0.17%; in [9] it was 1.06%; in test [10], -0.17%.

On to `CS(=O)(=O)CCNCc1cc(-c2cc3c(Nc4ccc(OCc5cccc(F)c5)c(Cl)c4)ncnc3s2)cs1`, for which the inhibition worked out at 2.5% in test [1]; 2.39% in [2]; 1.38% in [3]; 5.74% in [4]; 2.6% in test [5]; 3.92% in [6]. The inhibition in test [7] came to 6.65%; in test [8] it was 2.39%; in [9] it was 3.88%; in test [10], 5.96%.

Consider `Fc1ccc(-c2ncn(C3CCNCC3)c2-c2ccnc(Oc3ccc4c(c3)OCO4)n2)cc1`, for which the inhibition in test [1] stood at 3.03%; in test [2] it was 3.72%; in test [3], 3.6%; in test [4], 2.63%; in test [5], 3.07%; in test [6], 6.26%. Besides, the inhibition came out at 4.11% in test [7], 2.72% in test [8], 3.99% in [9] and 3.86% in test [10].

For the molecule `COc1cccc(-n2cnc3c(N/N=C/c4ccncc4)ncnc32)c1`, the inhibition in test [1] turned out to be 1.9%; in test [2], 1.3%; in test [3], 4.05%; in [4], 1.67%; in test [5], 2.41%; in test [6], 3.19%. For the same molecule, the inhibition in test [7] was 3.83%; in [8], 1.05%; in [9], 3.79%; in test [10], -1.1%.

With `O=C(Nc1n[nH]c2cc(-c3cc(F)ccc3F)ccc12)C1CC1`, the inhibition in [1] worked out at 2.43%; in test [2], 2.46%; in test [3] it was 1.25%; in test [4], 0.34%; in test [5], 0.08%; in [6] it was 2.01%. Besides, the inhibition in test [7] was 0.16%; in test [8], 2.72%; in test [9], 2.32%; in test [10] it was 3.84%.

For `Cc1ccc(C(=O)NC(C)C)cc1-c1ccc(C(=O)NCC2CC2)cc1`, the inhibition is 0.59% in test [1]; 0.01% in [2]; -0.09% in test [3]; -3.55% in [4]; -7.09% in test [5]; -5.05% in [6]. Further, the inhibition in [7] was -2.17%; in [8] it was -1.19%; in [9] it was -1.42%; in test [10] it was -0.98%.

As to `COc1cc(Nc2ncc3c(C)nc(-c4cccc(Oc5ccccc5)c4)n3n2)cc(OC)c1OC`, the inhibition in test [1] is 13.2%; in test [2], 2.08%; in test [3], -0.71%; in test [4] it was 1.09%; in [5], -2.63%; in [6] it was 0.96%. The inhibition in test [7] is -0.95%; in test [8], 1.87%; in test [9] it was 13%; in [10], 0.57%.

As for `NS(=O)(=O)c1ccc(Nc2cc(-c3ccc(O)c(F)c3)n[nH]2)cc1`, the inhibition in test [1] was 59.5%; in [2], -0.99%; in test [3], 3.11%; in test [4] it was -0.41%; in test [5], 3.07%; in test [6] it was 0.2%. In addition, the inhibition in test [7] is -0.29%; in [8], 0.53%; in test [9] it was 15.2%; in test [10], 0.54%.

As to `NC(=O)c1cc(-c2ccncc2)cc(-c2ccccc2)c1N`, the inhibition was 2.63% in test [1]; 4.37% in test [2]; 2.48% in [3]; 4.36% in test [4]; 3.52% in test [5]; 2.61% in test [6]. Besides, the inhibition in test [7] was 5.81%; in test [8], 3.6%; in test [9] it was 2.86%; in test [10], 4.45%.

With `NS(=O)(=O)c1ccc(N/N=C2\C(=O)Nc3ccc(C(=O)NCCCn4ccnc4)cc32)cc1`, the inhibition was found to be 13% in test [1]; 5.02% in test [2]; 14.6% in test [3]; 2.07% in [4]; 7.54% in test [5]; 3.25% in test [6]. The inhibition in [7] worked out at 6.44%; in [8] it was 18%; in test [9] it was 64.4%; in test [10], 5.78%.

In the case of `c1ccc(Oc2ccc(Nc3ncc(-c4ccccc4)o3)cc2)cc1`, the inhibition stood at 0.25% in test [1]; 2.19% in test [2]; 2.9% in test [3]; 6.17% in test [4]; 2.79% in test [5]; 3.61% in test [6]. Also, the inhibition in test [7] amounted to 3.17%; in [8], 0.33%; in [9], 3.46%; in [10], 1.31%.

A word on the inhibition: it is the relative decrease from the control value, in per cent.
